# Results reported in the supplement of paper PMC6522484.
# “And” between values parts separate entries of the source, which are not always exact repeats. Identical values can stand only once. ± gives the standard deviation of the averaged measurements.
# Experiments:
# [1] = test system: DLD1; assay: cell viability (CellTiter-Glo) relative to plate median (fraction of plate median); higher = more viable cells; settings: 10 µM, treatment time 24 h
# Outline: (§1)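 Colorectal cancer cell lines stably transduced with lentiviral TCF/Wnt firefly luciferase reporters (7TFP or TCF4/Wnt) were seeded in 384-well plates. 24 h later they received kinase inhibitor library compounds at a final 10 µM for 24 h. Parallel plates were read for firefly luciferase or CellTiterGlo luminescence on a Tecan F500 reader. Each well's signal was normalised to the plate median (webcellHTS2, additive, no log transformation), and the mean of two independent replicates is reported.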
# [2] = test system: HCT116; assay: as above; settings: 10 µM; treatment time 24 h; reporter: TCF4/Wnt
# Outline: as §1
# [3] = test system: SW480; assay: as above; settings: 10 µM; treatment time 24 h; reporter: 7TFP
# Outline: as §1
# [4] = test system: DLD1; assay: TCF/Wnt firefly luciferase reporter signal relative to plate median (fraction of plate median); higher = higher Wnt reporter signal; settings: 10 µM, treatment time 24 h
# Outline: as §1
# [5] = test system: HCT116; assay: as above; settings: 10 µM; treatment time 24 h; reporter: TCF4/Wnt
# Outline: as §1
# [6] = test system: SW480; assay: as above; settings: 10 µM; treatment time 24 h; reporter: 7TFP
# Outline: as §1
# [7] = test system: DLD1; assay: cell viability (CellTiter-Glo) relative to plate median (fraction of plate median); higher = more viable cells; settings: 5 µM; treatment time 24 h; reporter: 7TFP
# Outline: (§2)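 Values are well luminescence normalised to the plate median, from either a firefly luciferase or a CellTiterGlo readout on parallel plates. The cells, colorectal cancer lines stably transduced with lentiviral 7TFP or TCF4/Wnt firefly luciferase reporters, were treated with library compounds at a final 5 µM for 24 h. The mean of two independent replicates is listed.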
# [8] = test system: HCT116; assay: as above; settings: 5 µM; treatment time 24 h; reporter: TCF4/Wnt
# Outline: as §2
# [9] = test system: SW480; assay: as above; settings: 5 µM; treatment time 24 h; reporter: 7TFP
# Outline: as §2
# [10] = test system: DLD1; assay: TCF/Wnt firefly luciferase reporter signal relative to plate median (fraction of plate median); higher = higher Wnt reporter signal; settings: 5 µM; treatment time 24 h; reporter: 7TFP
# Outline: as §2
# [11] = test system: SW480; assay: as above; settings: 5 µM; treatment time 24 h; reporter: 7TFP
# Outline: as §2
compound,measurement,setting,value
Nc1nccc(Oc2ccc(NC(=O)c3c[nH]cc(-c4ccc(F)cc4)c3=O)cc2F)c1Cl,cell viability,[1]; reporter: 7TFP,1.16 ± 0.22
same,cell viability,[1]; reporter: TCF4/Wnt,1.01 ± 0.069
same,cell viability,[2],1.12 ± 0.2
same,cell viability,[3],0.886 ± 0.018
same,TCF/Wnt firefly luciferase reporter signal,[4]; reporter: 7TFP,1.07 ± 0.17
same,TCF/Wnt firefly luciferase reporter signal,[4]; reporter: TCF4/Wnt,0.826 ± 0.016
same,TCF/Wnt firefly luciferase reporter signal,[5],0.766 ± 0.32
same,TCF/Wnt firefly luciferase reporter signal,[6],0.549 ± 0.27
"CC[C@H](CO)Nc1nc(NCc2ccccc2)c2ncn(C(C)C)c2n1 [Roscovitine (Seliciclib, CYC202)]",cell viability,[1]; reporter: 7TFP,0.852 ± 0.065
same,cell viability,[1]; reporter: TCF4/Wnt,0.922 ± 0.0099
same,cell viability,[2],0.923 ± 0.12
same,cell viability,[3],0.833 ± 0.039
same,TCF/Wnt firefly luciferase reporter signal,[4]; reporter: 7TFP,1.14 ± 0.35
same,TCF/Wnt firefly luciferase reporter signal,[4]; reporter: TCF4/Wnt,1.46 ± 0.23
same,TCF/Wnt firefly luciferase reporter signal,[5],1.34 ± 0.43
same,TCF/Wnt firefly luciferase reporter signal,[6],1.02 ± 0.028
CC(=O)c1oc(C)c2c1C(=O)c1cccc(O)c1C2=O [Bhimamycin B],cell viability,[7],0.955 ± 0.019
same,cell viability,[8],1.01 ± 0.015
same,cell viability,[9],0.9505 ± 0.00071
same,TCF/Wnt firefly luciferase reporter signal,[10],1.02 ± 0.035
same,TCF/Wnt firefly luciferase reporter signal,[11],1.1 ± 0.028
Nc1ccc(S(=O)(=O)c2ccc(N)cc2)cc1,cell viability,[7],1.08 ± 0.057
same,cell viability,[8],0.956 ± 0.063
same,cell viability,[9],1.02
same,TCF/Wnt firefly luciferase reporter signal,[10],0.94 ± 0.054
same,TCF/Wnt firefly luciferase reporter signal,[11],0.922 ± 0.059
CCCCCC(C)N (stereo unspecified),cell viability,[7],1.02 ± 0.066
same,cell viability,[8],1.09 ± 0.021
same,cell viability,[9],0.954 ± 0.0099
same,TCF/Wnt firefly luciferase reporter signal,[10],1.14 ± 0.078
same,TCF/Wnt firefly luciferase reporter signal,[11],1.08 ± 0.057
CC(C)CCCC(C)C1CCC2C3=CCC4CC(O)CCC4(C)C3CCC21C (stereo unspecified),cell viability,[7],1.05 ± 0.064
same,cell viability,[8],1.07 ± 0.11
same,cell viability,[9],1.02 ± 0.043
same,TCF/Wnt firefly luciferase reporter signal,[10],0.891 ± 0.083
same,TCF/Wnt firefly luciferase reporter signal,[11],0.897 ± 0.12
COc1ccc(-c2ccc3c(N4CCOC[C@@H]4C)nc(N4CCOC[C@@H]4C)nc3n2)cc1CO,cell viability,[1]; reporter: 7TFP,0.94 ± 0.14
same,cell viability,[1]; reporter: TCF4/Wnt,0.921 ± 0.033
same,cell viability,[2],0.823 ± 0.12
same,cell viability,[3],1.17 ± 0.099
same,TCF/Wnt firefly luciferase reporter signal,[4]; reporter: 7TFP,0.34 ± 0.042
same,TCF/Wnt firefly luciferase reporter signal,[4]; reporter: TCF4/Wnt,0.4795 ± 0.0021
same,TCF/Wnt firefly luciferase reporter signal,[5],0.567 ± 0.08
same,TCF/Wnt firefly luciferase reporter signal,[6],0.829 ± 0.035
CN1C2CCC1CC(OC(=O)C(O)c1ccccc1)C2 (stereo unspecified),TCF/Wnt firefly luciferase reporter signal,[10],1.05 ± 0.042
same,TCF/Wnt firefly luciferase reporter signal,[11],1.12 ± 0.021
CN(C)CC[C@@H](c1ccc(Cl)cc1)c1ccccn1,cell viability,[7],1.01 and 0.901
same,cell viability,[8],0.96 and 1.04
same,cell viability,[9],0.968 and 1.01
same,TCF/Wnt firefly luciferase reporter signal,[10],0.862 and 1.08
same,TCF/Wnt firefly luciferase reporter signal,[11],0.778 and 1.05
COc1ccccc1OCCNCC(O)COc1cccc2[nH]c3ccccc3c12 (stereo unspecified),cell viability,[7],1.05 ± 0.22
same,cell viability,[8],1.06 ± 0.078
same,cell viability,[9],1.1
same,TCF/Wnt firefly luciferase reporter signal,[10],1.21 ± 0.085
same,TCF/Wnt firefly luciferase reporter signal,[11],1.075 ± 0.0071
COc1cc(/C=C/C(=O)CC(=O)/C=C/c2ccc(O)c(OC)c2)ccc1O,cell viability,[7],1.02 ± 0.061
same,cell viability,[8],1.02 ± 0.093
same,cell viability,[9],1.05 ± 0.014
same,TCF/Wnt firefly luciferase reporter signal,[10],1.13 ± 0.14
same,TCF/Wnt firefly luciferase reporter signal,[11],0.982 ± 0.14
Nc1ccc(S(=O)(=O)Nc2ccnn2-c2ccccc2)cc1,cell viability,[7],1.03 ± 0.058
same,cell viability,[8],1 ± 0.052
same,cell viability,[9],0.939 ± 0.013
same,TCF/Wnt firefly luciferase reporter signal,[10],1 ± 0.011
same,TCF/Wnt firefly luciferase reporter signal,[11],1.06 ± 0.057
COc1cc([C@@H]2c3cc4c(cc3[C@@H](O[C@@H]3O[C@@H]5CO[C@@H](C)O[C@H]5[C@H](O)[C@H]3O)[C@H]3COC(=O)[C@H]23)OCO4)cc(OC)c1O,cell viability,[7],1.03 ± 0.028
same,cell viability,[8],0.895 ± 0.12
same,cell viability,[9],1.03 ± 0.042
same,TCF/Wnt firefly luciferase reporter signal,[10],0.815 ± 0.14
same,TCF/Wnt firefly luciferase reporter signal,[11],0.879 ± 0.12
CN(Cc1cnc2nc(N)nc(N)c2n1)c1ccc(C(=O)N[C@@H](CCC(=O)O)C(=O)O)cc1,cell viability,[7],0.475 ± 0.1
same,cell viability,[8],1.055 ± 0.0071
same,cell viability,[9],1.1
same,TCF/Wnt firefly luciferase reporter signal,[10],0.739 ± 0.3
same,TCF/Wnt firefly luciferase reporter signal,[11],1.07 ± 0.064
C[C@]12CC[C@@H]3c4ccc(O)cc4CC[C@H]3[C@@H]1CCC2=O,cell viability,[7],0.894 ± 0.038
same,cell viability,[8],1.05 ± 0.057
same,cell viability,[9],0.995 ± 0.064
same,TCF/Wnt firefly luciferase reporter signal,[10],1.15 ± 0.064
same,TCF/Wnt firefly luciferase reporter signal,[11],1.07 ± 0.085
CO[C@@]1(NC(=O)C(C(=O)O)c2ccc(O)cc2)C(=O)N2C(C(=O)O)=C(CSc3nnnn3C)CO[C@@H]21 (stereo partly specified),cell viability,[7],1.06
same,cell viability,[8],1.02 ± 0.021
same,cell viability,[9],1.07
same,TCF/Wnt firefly luciferase reporter signal,[10],0.962 ± 0.097
same,TCF/Wnt firefly luciferase reporter signal,[11],1.06 ± 0.035
O=C(O)/C=C/c1ccccc1,cell viability,[7],1.09 ± 0.17
same,cell viability,[8],1.08 ± 0.092
same,cell viability,[9],1.09 ± 0.035
same,TCF/Wnt firefly luciferase reporter signal,[10],0.928 ± 0.086
same,TCF/Wnt firefly luciferase reporter signal,[11],1.05 ± 0.035
CC(=O)N[C@@H](CC(=O)c1ccccc1N)C(=O)O [N-Acetyl-kynurenine],cell viability,[7],1.09 ± 0.12
same,cell viability,[8],1.12 ± 0.11
same,cell viability,[9],1.01 ± 0.044
same,TCF/Wnt firefly luciferase reporter signal,[10],0.859 ± 0.17
same,TCF/Wnt firefly luciferase reporter signal,[11],1.05 ± 0.078
NC(=O)NCCC[C@H](N)C(=O)O,cell viability,[7],1 ± 0.12
same,cell viability,[8],1 ± 0.051
same,cell viability,[9],1.015 ± 0.0071
same,TCF/Wnt firefly luciferase reporter signal,[10],0.944 ± 0.043
same,TCF/Wnt firefly luciferase reporter signal,[11],0.864 ± 0.083
CC1(O)CC2C(CC1O)C2(C)C (stereo unspecified),cell viability,[7],0.946 ± 0.051
same,cell viability,[8],0.998 ± 0.06
same,cell viability,[9],0.953 ± 0.011
same,TCF/Wnt firefly luciferase reporter signal,[10],0.91 ± 0.12
same,TCF/Wnt firefly luciferase reporter signal,[11],0.848 ± 0.16
CNCCCN1c2ccccc2CCc2ccccc21,cell viability,[7],0.994 ± 0.023
same,cell viability,[8],0.933 ± 0.013
same,cell viability,[9],0.909 ± 0.041
same,TCF/Wnt firefly luciferase reporter signal,[10],0.868 ± 0.035
same,TCF/Wnt firefly luciferase reporter signal,[11],0.934 ± 0.045
O=C([O-])c1ccccc1O.[Na+],cell viability,[7],1.06 ± 0.035
same,cell viability,[8],1.02 ± 0.077
same,cell viability,[9],1.07 ± 0.028
same,TCF/Wnt firefly luciferase reporter signal,[10],1.04 ± 0.09
same,TCF/Wnt firefly luciferase reporter signal,[11],1.02 ± 0.014
CC1=C(/C=C/C(C)=C/C=C/C(C)=C/C=C/C=C(C)/C=C/C=C(C)/C=C/C2=C(C)C(=O)CCC2(C)C)C(C)(C)CCC1=O [CANTHAXANTHIN (euglenanone)],cell viability,[7],1 ± 0.021
same,cell viability,[8],0.899 ± 0.067
same,cell viability,[9],1.06
same,TCF/Wnt firefly luciferase reporter signal,[10],1.115 ± 0.0071
same,TCF/Wnt firefly luciferase reporter signal,[11],1.17 ± 0.014
COc1ccc(-c2cc(=O)c3c(O)cc(O[C@@H]4O[C@H](CO[C@@H]5O[C@@H](C)[C@H](O)[C@@H](O)[C@H]5O)[C@@H](O)[C@H](O)[C@H]4O)cc3o2)cc1O,cell viability,[7],0.999 ± 0.03
same,cell viability,[8],1.06 ± 0.12
same,cell viability,[9],0.96 ± 0.013
same,TCF/Wnt firefly luciferase reporter signal,[10],1.06 ± 0.13
same,TCF/Wnt firefly luciferase reporter signal,[11],1.04 ± 0.021
CN(C)CCOC(c1ccc(Cl)cc1)c1ccccn1 (stereo unspecified),cell viability,[7],1.004 ± 0.0085
same,cell viability,[8],0.977 ± 0.033
same,cell viability,[9],0.916 ± 0.088
same,TCF/Wnt firefly luciferase reporter signal,[10],0.888 ± 0.0057
same,TCF/Wnt firefly luciferase reporter signal,[11],0.891 ± 0.12
C[C@@H]1C[C@H]2[C@@H]3CCC4=CC(=O)C=C[C@]4(C)[C@@]3(F)[C@@H](O)C[C@]2(C)[C@@]1(O)C(=O)CO,cell viability,[7],1.06 ± 0.071
same,cell viability,[8],1.05 ± 0.057
same,cell viability,[9],0.977 ± 0.016
same,TCF/Wnt firefly luciferase reporter signal,[10],1.04 ± 0.082
same,TCF/Wnt firefly luciferase reporter signal,[11],1.05 ± 0.035
O=C(O)Cc1ccccc1Nc1c(Cl)cccc1Cl,cell viability,[7],0.955 ± 0.078
same,cell viability,[8],0.938 ± 0.037
same,cell viability,[9],0.96 ± 0.032
same,TCF/Wnt firefly luciferase reporter signal,[10],0.95 ± 0.05
same,TCF/Wnt firefly luciferase reporter signal,[11],0.848 ± 0.13
C[C@H]1C[C@@H]2[C@H]([C@@H](O)C[C@@]3(C)[C@H]2CC[C@]3(O)C(=O)COC(=O)CCC(=O)O)[C@@]2(C)C=CC(=O)C=C12,cell viability,[7],0.918 ± 0.13
same,cell viability,[8],1.01 ± 0.018
same,cell viability,[9],0.921 ± 0.012
same,TCF/Wnt firefly luciferase reporter signal,[10],0.964 ± 0.044
same,TCF/Wnt firefly luciferase reporter signal,[11],0.997 ± 0.061
CCN1CCCC(OC(=O)C(c2ccccc2)c2ccccc2)C1 (stereo unspecified),cell viability,[7],0.981
same,cell viability,[8],1.01
same,cell viability,[9],0.953 ± 0.025
same,TCF/Wnt firefly luciferase reporter signal,[10],0.941 ± 0.076
same,TCF/Wnt firefly luciferase reporter signal,[11],1.01 ± 0.07
